Source: PubChem (National Center for Advancing Translational Sciences (NCATS))
TDP1 cell noCPT: qHTS for Inhibitors of human tyrosyl-DNA phosphodiesterase 1 (TDP1): qHTS in cells in absence of CPT | AID 686978, 2013 | 420,000 compounds, 15% hits | Potency, µM (doses to about 46.2 µM), for inactives: top-dose activity change, negative = growth inhibition, usual class: inhibitors | DT40 Tdp1-/- hTDP1 cells, no CPT, ATP luminescence, 48 h; further: potency means the concentration at half of the fitted maximal effect; nearly all actives have a fitted effect of over 55% in size
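Cells were dispensed at 400 per well, compounds added by pin tool, plates incubated ≥48 hr at 37 °C, then CellTiter-Glo added for 30 min at room temperature before luminescence reading. Line: DT40 Tdp1-/- complemented with hTDP1; camptothecin omitted.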
HT1080 IDH1KD tx: kills HT-1080 cells with IDH1 knockdown. HT-1080 IDH1 knockdown viability, ATP luminescence, 48 h. Potency, µM (top dose mostly 46.1 µM), without a hit: at the top dose activity, negative = toxicity, most hits filed as cytotoxic. 360,000 compounds, 2% hits. AID 686971;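 further: potency means the concentration at half of the fitted maximal effect; 0% = DMSO wells and -100% = cell-free medium wells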
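Luminescent ATP read-out (CellTiter-Glo, 10 min at room temperature) after 48 h compound exposure at 37 °C gave viability of IDH1-knockdown HT-1080 cells. Activity was normalised to DMSO and cell-free wells, then fitted as concentration-response curves.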
DT40 TDP1 CPT: DT40-hTDP1 cell growth loss with CPT; AID 686979; chicken DT40 Tdp1-/-;hTDP1 cells + 20 nM CPT, ATP luminescence, 48 h; Potency, µM (titrated, usually from 46.2 µM), for inactives: at the top dose activity change, negative = growth inhibition, usual class: inhibitors; 420,000 compounds, 12% hits; further: potency means the concentration at half of the fitted maximal effect; nearly all actives have a fitted effect of over 55% in size
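Chicken DT40 Tdp1-/- cells complemented with human TDP1, 400 cells/well, exposed to compounds plus 20 nM camptothecin for at least 48 h at 37 C; viability read as ATP content by CellTiter-Glo luminescence.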
HT1080NT lethal: kills 2HG-producing HT-1080-NT fibrosarcoma cells | HT-1080-NT fibrosarcoma viability, CellTiter-Glo ATP luminescence, 48 h | Potency, µM (titrated, usually from 46.1 µM), without a hit: at the highest dose activity, negative = less viability, usual class: cytotoxic | 360,000 compounds, 1.6% hits | AID 686970;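 further: NT is the 2HG producing partner of a matched IDH1 knockdown line; potency means the concentration at half of the fitted maximal effect; 0% = DMSO-treated cells and -100% = media-only wells without cells; nearly all actives have a fitted effect of over 55% in size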
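HT-1080-NT fibrosarcoma cells (2HG-overproducing), 750 cells/well in RPMI with 5% FBS, dosed after 2 h and incubated 48 h at 37C. CellTiter-Glo luminescence normalized to DMSO and no-cell wells; concentration-response curves fitted and classed.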
IL1B secr inh: inhibitors of inflammasome signaling (IL-1 beta secretion); THP-1 LPS/ATP IL-1B secretion, AlphaLISA, 16 h; stronger effect = lower value; activity change, % at 57.5 µM; 360,000 compounds, 4.7% hits; in the data active means activity change below about -50%; inconclusive means mostly about -30% to -49%
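Secreted IL-1B measured by AlphaLISA bead assay after 16 h compound exposure of THP-1 cells; compounds (final up to 57.5 uM) added 1 h before LPS (250 ng/mL) and ATP (1.25 mM) stimulation; lower signal means less secretion.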
* hit, by the source's call; ! = a repeat was not active; [ ] = dose if it differs, or a comment. Rows were chosen to be rich in hits. Some 19% of all compounds tested hit in one or more screens of this group. Unless noted, the call rests on the fitted dose curve; in most records, active means well fitted curve in the direction sought with a large enough effect; inconclusive means small, poorly fitted or top-dose-only effect, or another doubt; inactive means no such curve, though single readings can be large; an effect the other way counts as inactive or inconclusive. Unless noted, on the % scale 0 is the no-effect control and ±100 the full control effect.

How did Cc1oc2cc3oc(=O)c(CCC(=O)NCCC(=O)O)c(C)c3cc2c1C do in these assays?
TDP1 cell noCPT: -14.7%; HT1080 IDH1KD tx: 4.3%; DT40 TDP1 CPT: 8.6%; HT1080NT lethal: 0.4%; IL1B secr inh: -11.3

How did Cc1cc(N2CCCC2)ccc1/C=C1\NC(=S)N(C)C1=O do in these assays?
TDP1 cell noCPT: 3.26µM*; HT1080 IDH1KD tx: -13.5%; DT40 TDP1 CPT: 4.61µM*; HT1080NT lethal: -3.3%; IL1B secr inh: -10.3

What do the screens show for `Cc1cccn2c(=O)c3cc(C(=O)NCCCOC(C)C)sc3nc12`?
TDP1 cell noCPT: 20.6µM*; HT1080 IDH1KD tx: -1.4%; DT40 TDP1 CPT: inconclusive; HT1080NT lethal: 10.6%; IL1B secr inh: -12.7

How did Cn1c(=O)c2cc(NC(=O)NCc3ccc(F)cc3)ccc2n1C do in these assays?
TDP1 cell noCPT: -14.3%; HT1080 IDH1KD tx: 6.1%; DT40 TDP1 CPT: -10.0%; HT1080NT lethal: 22.9%; IL1B secr inh: -11.9

What do the screens show for `CCOc1ccc(NC(=O)c2ccccc2C(=O)c2ccccc2)cc1OCC`?
TDP1 cell noCPT: inconclusive; HT1080 IDH1KD tx: -1.7%; DT40 TDP1 CPT: inconclusive; HT1080NT lethal: -1.7%; IL1B secr inh: -1.5

How did COC(=O)[C@H]1[C@@H](C)N(Cc2ccccc2)C(=O)N[C@H]1c1cccc(C(F)(F)F)c1 do in these assays?
TDP1 cell noCPT: inconclusive; HT1080 IDH1KD tx: -1.9%; DT40 TDP1 CPT: -28.6%; HT1080NT lethal: 0.4%; IL1B secr inh: 14.4

Results for CC(=O)O[C@]1(C(C)=O)CCC2C3C=C(C)C4=CC(=O)CC[C@]4(C)C3CC[C@@]21C (stereo not given in full) ?
TDP1 cell noCPT: 16.4µM*; HT1080 IDH1KD tx: -1.8%; DT40 TDP1 CPT: 23.1µM*; HT1080NT lethal: -8.2%; IL1B secr inh: inconclusive

How did Cc1ccc(C(=O)CC(=O)c2ccccc2)cc1 do in these assays?
TDP1 cell noCPT: inconclusive; HT1080 IDH1KD tx: 6.5%; DT40 TDP1 CPT: inconclusive; HT1080NT lethal: 0.2%; IL1B secr inh: -1.6

What do the screens show for `COc1cccc(-c2cccc3c2NC(=O)C3(C)Cc2cccc(F)c2)c1` (stereo not given)?
TDP1 cell noCPT: 20.6µM*; HT1080 IDH1KD tx: inconclusive; DT40 TDP1 CPT: inconclusive; HT1080NT lethal: inconclusive; IL1B secr inh: 13.3

What do the screens show for `CN(Cc1ccccn1)C(=O)c1cc(COc2ccc(F)cc2Cl)on1`?
TDP1 cell noCPT: 23.1µM*; HT1080 IDH1KD tx: 3.0%; DT40 TDP1 CPT: inconclusive; HT1080NT lethal: 2.2%; IL1B secr inh: -6.7

Results for CN(C)c1ccc(-c2sc(Nc3ccccc3)n[n+]2-c2ccc(F)cc2)cc1 ?
TDP1 cell noCPT: inconclusive; HT1080 IDH1KD tx: -4.1%; DT40 TDP1 CPT: inconclusive; HT1080NT lethal: -1.5%; IL1B secr inh: 44.0

What do the screens show for `O=C1N/C(=C/c2ccc(N3CCCC3)cc2)C(=O)N1c1ccccc1`?
TDP1 cell noCPT: inconclusive; HT1080 IDH1KD tx: -8.3%; DT40 TDP1 CPT: inconclusive; HT1080NT lethal: -7.2%; IL1B secr inh: 3.4

What do the screens show for `Cc1cc2nc(-c3ccc(SCc4ccc(C(=O)O)cc4)nc3)[nH]c2cc1C`?
TDP1 cell noCPT: inconclusive; HT1080 IDH1KD tx: inconclusive; DT40 TDP1 CPT: inconclusive; HT1080NT lethal: inconclusive; IL1B secr inh: 70.8

Results for FC(F)(F)c1ccccc1-c1ccc2ncnc(NC3CC3)c2c1 ?
TDP1 cell noCPT: 20.6µM*; DT40 TDP1 CPT: 23.1µM*

How did Nc1nc2c(s1)CCCCCCCCCC2 do in these assays?
TDP1 cell noCPT: inconclusive; HT1080 IDH1KD tx: -24.9%; DT40 TDP1 CPT: -18.5%; HT1080NT lethal: -17.4%; IL1B secr inh: 21.8

How did O=C(CCNc1n[nH]c(=O)[nH]c1=O)N1CCOCC1 do in these assays?
TDP1 cell noCPT: 16.6%; HT1080 IDH1KD tx: 3.7%; DT40 TDP1 CPT: 2.6%; HT1080NT lethal: 4.4%; IL1B secr inh: 8.2

Results for CCn1nc(C)cc1C(=O)NC1CCCc2c1cnn2-c1cc(F)cc(F)c1 (stereo not given) ?
TDP1 cell noCPT: 18.4µM*; HT1080 IDH1KD tx: -4.1%; DT40 TDP1 CPT: inconclusive; HT1080NT lethal: -3.3%; IL1B secr inh: 7.5

What do the screens show for `CCCCC(CCc1ccccn1)C(=O)c1ccccc1` (stereo not given)?
TDP1 cell noCPT: inconclusive; HT1080 IDH1KD tx: -1.8%; DT40 TDP1 CPT: 23.1µM*; HT1080NT lethal: 6.4%; IL1B secr inh: -3.2

What do the screens show for `CCOC(=O)C1=CCC(c2cccn2C(=O)OC(C)(C)C)N(S(=O)(=O)c2ccc(C)cc2)C1` (stereo not given)?
TDP1 cell noCPT: inconclusive; HT1080 IDH1KD tx: -19.3%; DT40 TDP1 CPT: inconclusive; HT1080NT lethal: -8.9%; IL1B secr inh: 19.2
